Assay results published in PubChem BioAssay (NCATS).
Results filed as inconclusive are left out. A call without a number means that no potency is given here. Active and inactive are the calls of the source. The call rests on the fitted dose curve; in most records, active means well fitted inhibition curve with a large enough effect; inconclusive means small, poorly fitted or top-dose-only effect; inactive means flat fitted curve, though single readings scatter.

Tests used:
Experiment in all cases: qHTS profiling for inhibitors of Plasmodium falciparum proliferation (AID 504749); further: nearly all actives have a fitted effect of over 60% in size
Conditions in all cases: P. falciparum in erythrocytes, SYBR Green DNA, 72 h; series mostly up to 28.7 µM
[1] = system: C2A
How it was run: (§1)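 P. falciparum-infected erythrocytes (0.3% parasitemia, 2.5% hematocrit) incubated with compound 72 h at 37 C, 5% CO2. Parasite DNA detected by SYBR Green after lysis, overnight at room temperature; normalised to 0.29 uM artemisinin and DMSO.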

[2] = system: CP191
How it was run: as §1

[3] = system: CP217
How it was run: as §1

[4] = system: CP237
How it was run: as §1

[5] = system: CP238
How it was run: as §1

[6] = system: CP268
How it was run: as §1

[7] = system: CP269
How it was run: as §1

[8] = system: CP305
How it was run: as §1

[9] = system: DIV14
How it was run: as §1

[10] = system: DIV17
How it was run: as §1

[11] = system: ECU
How it was run: as §1

[12] = system: FAB9
How it was run: as §1

[13] = system: GB4
How it was run: as §1

[14] = system: JCK
How it was run: as §1

[15] = system: P93_24
How it was run: as §1

[16] = system: PAD
How it was run: as §1

[17] = system: PC15
How it was run: as §1

[18] = system: PC26
How it was run: as §1

[19] = system: SC27B
How it was run: as §1

[20] = system: TAB165
How it was run: as §1
Potency means the concentration at half of the fitted maximal effect.

| SMILES | Potency [1] | Potency [2] | Potency [3] | Potency [4] | Potency [5] | Potency [6] | Potency [7] | Potency [8] | Potency [9] | Potency [10] | Potency [11] | Potency [12] | Potency [13] | Potency [14] | Potency [15] | Potency [16] | Potency [17] | Potency [18] | Potency [19] | Potency [20] |
| --- | --- | --- | --- | --- | --- | --- | --- | --- | --- | --- | --- | --- | --- | --- | --- | --- | --- | --- | --- | --- |
| C[C@]12CC[C@H](OS(=O)(=O)O)CC1=CCC1C2CC[C@]2(C)C(=O)CC[C@@H]12 (stereo not given in full) | inactive | inactive | inactive | inactive | inactive | inactive | inactive | inactive | inactive | inactive | inactive | inactive | inactive | inactive | inactive | inactive | inactive | inactive | inactive | inactive |
| CC(C)(O)C1C2OC(=O)C1[C@]1(O)C[C@H]3O[C@]34C(=O)O[C@H]2[C@]14C (stereo not given in full) (tested in a mixture with another compound) | inactive | inactive | inactive | inactive | inactive | inactive | inactive | inactive | inactive | inactive | inactive | inactive | inactive | inactive | inactive | inactive | inactive | inactive | inactive | inactive |
| Oc1ccc2c3c1O[C@H]1[C@@H](O)CC[C@@]4(O)C(C2)N(CC2CCC2)CCC314 (stereo not given in full) | inactive | inactive | inactive | inactive | inactive | inactive | inactive | inactive | inactive | inactive | inactive | inactive | inactive | inactive | inactive | inactive | inactive | inactive | inactive | inactive |
| [Hg+][c]1ccccc1 | inactive | inactive | inactive | inactive | inactive | 9.53 µM (active) | 15.1 µM (active) | 10.7 µM (active) | 9.53 µM (active) | 13.5 µM (active) | inactive | 7.08 µM (active) | 9.53 µM (active) | 11.2 µM (active) | inactive | inactive | 7.94 µM (active) | 12 µM (active) | inactive | inactive |
| C[C@]12CC[C@H]3[C@@H](CCC4=CC(=O)CC[C@@]43C)[C@@H]1CC[C@@H]2O | inactive | inactive | inactive | inactive | inactive | inactive | inactive | inactive | inactive | inactive | inactive | inactive | inactive | inactive | inactive | inactive | inactive | inactive | inactive | inactive |
